In PubChem BioAssay:
The source made the active and inactive calls.

Columns and labels:
[1] = anti-His antibody binders, primary screen, artefact control for SMM control protein annotation, biochemical, small-molecule microarray, 635 nm fluorescence (AID 1128); settings: anti-His Alexa647 antibody binding, higher = more signal;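 also: score merges feature fluorescence with signal-to-noise for each printed compound spot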
[2] = system: Human papillomavirus type 1a E7 protein (residues 1-88); assay: HPV1a E7 small-molecule binders, primary screen, biochemical, small-molecule microarray, residues 1-88, 635 nm (AID 1129); settings: small-molecule microarray binding, fluorescence 635 nm; higher = more signal
[3] = molecular target: Focal adhesion kinase 1 (Homo sapiens) (UniProt Q05397); assay: small-molecule microarray binders of FAK, primary screen, biochemical, 635/667 nm fluorescence, BSA, DTT (AID 1130); settings: PTK2 binding, 635 nm fluorescence, higher = more signal;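 also: composite of spot emission at 667 nm and signal to noise over triplicate slides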
[4] = system: Fibrinogen (Alexa647-labelled); assay: fibrinogen binders on compound microarrays, profiling panel, artefact control for SMM control-protein annotation, biochemical, small-molecule microarray, 635/667 nm fluorescence (AID 1131); settings: fibrinogen-A647 binding fluorescence, higher = more signal;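 also: z-score merges 667 nm fluorescence with per-spot signal-to-noise over triplicate slides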
[5] = molecular target: Follistatin (Homo sapiens) (UniProt P19883); assay: follistatin binders on small-molecule microarrays, primary screen, biochemical, small-molecule microarray, 635/667 nm fluorescence (AID 1132); settings: FST binding, 635 nm fluorescence, higher = more signal
[6] = molecular target: Fibroblast growth factor 2 (Homo sapiens) (UniProt P09038); assay: FGF2 binders on small-molecule microarrays, primary screen, biochemical, small-molecule microarray, 635/667 nm fluorescence (AID 1133); settings: small-molecule microarray binding, FGF2, fluorescence 635/667; higher = more signal
[7] = mitochondrial membrane potential change in A549 cells, profiling panel, cell-based, JC-1 fluorescence, basal, 24 h, 100 nL (AID 1138); settings: higher = more signal;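 also: A549 lung adenocarcinoma cells under basal conditions with no added stimulus; test concentration not given here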
[8] = system: Lefty1; assay: Lefty1 binders on small-molecule microarrays, primary screen, biochemical, small-molecule microarray, 635/667 nm fluorescence (AID 1139); settings: small-molecule microarray binding, fluorescence 635/667; higher = more signal
[9] = system: wheat germ agglutinin (Triticum aestivum), Alexa647-labelled; assay: wheat germ agglutinin binders on compound microarrays, profiling panel, artefact control for SMM control-protein annotation, biochemical, small-molecule microarray, 635/667 nm fluorescence (AID 1140); settings: WGA-A647 binding, 635 nm fluorescence, higher = more signal;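 also: score merges 667 nm feature emission with signal to noise over triplicate slides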
[10] = molecular target: Luciferin 4-monooxygenase (Photinus pyralis) (UniProt P08659); assay: firefly luciferase enzyme inhibitors, primary screen, biochemical, luminescence, purified enzyme, 2006 set (AID 1141); settings: SteadyGlo luminescence, 30 min, higher = more signal, called active from +8 up or from −8 down;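 also: cell-free assay with purified firefly luciferase at 100 ng per well in PBS; test concentration not given here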
Chain of Luciferin 4-monooxygenase (Photinus pyralis) (P08659 whole entry, looked up): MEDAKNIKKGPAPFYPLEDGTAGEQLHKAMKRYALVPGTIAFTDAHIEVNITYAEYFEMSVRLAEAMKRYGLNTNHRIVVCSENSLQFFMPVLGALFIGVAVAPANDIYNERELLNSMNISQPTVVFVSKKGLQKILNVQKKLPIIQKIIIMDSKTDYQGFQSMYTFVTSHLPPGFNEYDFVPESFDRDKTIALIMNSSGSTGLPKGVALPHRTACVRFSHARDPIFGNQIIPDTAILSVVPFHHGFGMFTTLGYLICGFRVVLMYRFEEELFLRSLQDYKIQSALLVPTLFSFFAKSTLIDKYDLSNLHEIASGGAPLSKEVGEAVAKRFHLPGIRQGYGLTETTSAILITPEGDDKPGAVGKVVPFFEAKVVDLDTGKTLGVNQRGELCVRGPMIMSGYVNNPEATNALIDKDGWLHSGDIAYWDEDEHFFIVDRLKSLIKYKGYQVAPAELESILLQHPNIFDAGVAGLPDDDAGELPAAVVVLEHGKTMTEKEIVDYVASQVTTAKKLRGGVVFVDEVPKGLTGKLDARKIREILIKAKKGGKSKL

Chain of Fibroblast growth factor 2 (Homo sapiens) (P09038 whole entry, looked up): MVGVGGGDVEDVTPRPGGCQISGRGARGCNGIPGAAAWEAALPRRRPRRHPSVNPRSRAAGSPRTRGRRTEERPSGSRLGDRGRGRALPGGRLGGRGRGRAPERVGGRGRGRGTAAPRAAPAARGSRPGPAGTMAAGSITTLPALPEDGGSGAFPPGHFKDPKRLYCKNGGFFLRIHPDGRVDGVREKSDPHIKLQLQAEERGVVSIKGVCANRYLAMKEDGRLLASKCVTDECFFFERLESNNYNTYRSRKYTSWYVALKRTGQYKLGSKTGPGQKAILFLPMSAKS
Chain of Follistatin (Homo sapiens) (P19883 whole entry, looked up): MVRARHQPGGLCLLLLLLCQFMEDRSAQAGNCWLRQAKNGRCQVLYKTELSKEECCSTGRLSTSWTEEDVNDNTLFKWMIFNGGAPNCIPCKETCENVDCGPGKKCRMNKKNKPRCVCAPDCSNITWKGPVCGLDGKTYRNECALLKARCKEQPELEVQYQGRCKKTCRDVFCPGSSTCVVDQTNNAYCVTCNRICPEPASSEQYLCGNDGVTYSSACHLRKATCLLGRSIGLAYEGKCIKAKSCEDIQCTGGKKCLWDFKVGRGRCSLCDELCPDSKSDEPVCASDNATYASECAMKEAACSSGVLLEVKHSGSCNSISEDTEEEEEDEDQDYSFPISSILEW
Chain of Focal adhesion kinase 1 (Homo sapiens) (Q05397 whole entry, looked up): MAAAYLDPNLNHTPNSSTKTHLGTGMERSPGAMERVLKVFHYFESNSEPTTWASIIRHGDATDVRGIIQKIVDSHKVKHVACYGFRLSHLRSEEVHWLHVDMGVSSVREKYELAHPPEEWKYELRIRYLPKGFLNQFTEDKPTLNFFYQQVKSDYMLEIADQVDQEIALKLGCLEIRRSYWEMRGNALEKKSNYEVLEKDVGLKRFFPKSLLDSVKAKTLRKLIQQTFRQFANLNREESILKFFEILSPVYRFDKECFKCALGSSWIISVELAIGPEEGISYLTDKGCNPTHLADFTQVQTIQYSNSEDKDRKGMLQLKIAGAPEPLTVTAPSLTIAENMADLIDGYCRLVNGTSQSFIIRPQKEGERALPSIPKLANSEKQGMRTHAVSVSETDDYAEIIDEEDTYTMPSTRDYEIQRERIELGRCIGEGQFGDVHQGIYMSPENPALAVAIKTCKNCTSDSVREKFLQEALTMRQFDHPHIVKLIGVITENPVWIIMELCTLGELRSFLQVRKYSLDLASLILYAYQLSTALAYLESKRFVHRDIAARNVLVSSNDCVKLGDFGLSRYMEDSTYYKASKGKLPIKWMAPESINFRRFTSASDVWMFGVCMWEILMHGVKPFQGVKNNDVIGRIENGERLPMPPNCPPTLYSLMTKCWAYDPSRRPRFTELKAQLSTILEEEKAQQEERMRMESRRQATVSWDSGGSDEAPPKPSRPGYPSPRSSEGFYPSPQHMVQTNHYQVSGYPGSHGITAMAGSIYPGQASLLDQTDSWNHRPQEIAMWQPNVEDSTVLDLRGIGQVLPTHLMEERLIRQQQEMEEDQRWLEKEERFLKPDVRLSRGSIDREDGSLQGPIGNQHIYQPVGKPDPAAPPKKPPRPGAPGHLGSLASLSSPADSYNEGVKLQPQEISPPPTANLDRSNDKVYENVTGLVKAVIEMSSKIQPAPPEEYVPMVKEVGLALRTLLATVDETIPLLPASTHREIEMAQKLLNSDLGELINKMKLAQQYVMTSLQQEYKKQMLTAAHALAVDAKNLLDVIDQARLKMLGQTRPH

Row | SMILES | composite z-score [1] | composite z-score [2] | composite z-score [3] | composite z-score [4] | composite z-score [5] | composite z-score [6] | z-score [7] | composite z-score [8] | composite z-score [9] | z-score [10]
1 | O=C1C2C=CC(C(O)c3ccco3)N(Nc3ccccc3)C2C(=O)N1c1ccccc1 (stereo not given) | -0.317 | 0.556 | -0.0201 | -1.58 | -0.118 | -1.21 | 1.9 | -0.907 | 0.46 | 1.06 (inactive)
2 | CC(C)CNC(=O)[C@@H]1c2ccccc2C(=O)N(C2CCCCC2)[C@H]1c1ccc(CO)cc1 | 0.978 | 0.589 | -0.292 | -0.467 | 0.196 | -0.184 | 1.83 | -0.991 | -0.321 | -1.66 (inactive)
3 | COC(=O)[C@@]1(Cc2ccc(F)cc2)[C@H]2c3cc(C(=O)N(C)C)n(Cc4ccc(O)c(OC)c4)c3C[C@H]2CN1C(=O)c1ccccc1 | 1.15 | 0.575 | 0.489 | 0.977 | 0.0157 | 0.0287 | -1.18 | -0.0615 | 0.438 | 1.08 (inactive)
4 | O=C1OCCC/C=C\[C@H]2OC34C=CCN(c5ccc6ccccc6c5)C(=O)[C@H]3N(CCCO)C(=O)[C@@H]4C12 (stereo not given in full) | 1.09 | -0.0247 | 0.984 | -1.07 | -0.45 | -0.755 | 0.333 | -0.345 | 0.576 | -0.183 (inactive)
5 | C=CC[C@H](OC(=O)Nc1ccc(SC)cc1)c1ccc(OCCO)cc1 | 0.299 | -0.444 | -0.452 | -1.96 | 0.734 | 0.144 | 0.08 | 0.34 | 0.61 | -1.93 (inactive)
6 | COc1cc2c(cc1O)C(c1ccc(CN3CCCC3)cc1)N(C)CC2 (stereo not given) | -1.52 | -2.03 | -0.489 | 0.109 | -0.843 | -0.324 | 0.563 | -1.17 | 0.434 | -0.831 (inactive)
7 | COc1ccc(C(=O)Nc2cccc(CN3C(=O)[C@@]4(O[C@@H](CC(=O)N(CCO)Cc5ccccc5)[C@H]([Si](C)(C)c5ccc(OC)cc5)[C@H]4C)c4ccccc43)c2)cc1 | 0.696 | 1.01 | 0.16 | 0.193 | 0.99 | 1.08 | -0.106 | 1.18 | 0.289 | -1.75 (inactive)
8 | C=CCN1C(=O)[C@]2(O[C@H](CCO)[C@@H]([Si](C)(C)c3ccc(OC)cc3)[C@@H]2C)c2cc(NC(=O)c3ccc(OC)cc3)ccc21 | 1.17 | 0.668 | 0.241 | 0.318 | 1.36 | 1.21 | -1 | 1.03 | 0.286 | -0.772 (inactive)
9 | CCN(CC)c1ccc(N2CC=CC34O[C@@H]5/C=C\CCC(C)OC(=O)C5[C@H]3C(=O)N(C(C)CO)[C@@H]4C2=O)cc1 (stereo not given in full) | -0.361 | -0.935 | 0.212 | -0.145 | 0.565 | -0.0619 | 0.723 | 0.321 | -0.663 | -1.5 (inactive)
10 | CC(C)=CCCC(C)=CC(O)C1C=CC2C(=O)N(c3ccccc3)C(=O)C2N1Nc1ccccc1F (stereo not given) | 1.55 | 1.03 | 0.789 | 0.988 | 0.462 | -0.617 | -0.4 | 0.278 | 0.327 | 2 (inactive)
11 | C=C(/C(=C/C[C@@H](OC(=O)c1ccncc1)c1cccc(OCCO)c1)c1cnc2ccccc2c1)C(C)C | 0.787 | 1.09 | 0.329 | 0.807 | 1.42 | 2.01 | 1.02 | 1.2 | 1.29 | -1.47 (inactive)
12 | O=C(NCC(O)CO)[C@@]1(CCS(=O)(=O)c2ccccc2)COC(c2ccc(OCCCO)cc2)=N1 (stereo not given in full) | 2.29 | 1.17 | 0.204 | 0.904 | 1.36 | 1.28 | -0.583 | -0.682 | 0.41 | 0.405 (inactive)
13 | CCOC(=O)C1=C[C@@H](C(C)(C)C)N(S(=O)(=O)c2ccc(C)cc2)[C@H]1c1ccc(C)cc1 | 0.505 | 1.16 | -0.115 | 0.958 | 1.29 | 0.949 | 4.52 | 1.12 | 0.764 | 0.715 (inactive)
14 | C=C[C@@H](C)[C@@H](OC(=O)Nc1ccc(SC)cc1)c1ccc(OCCO)cc1 | 1.51 | 1.21 | 0.462 | 0.719 | 0.0078 | 0.0877 | -1.64 | 0.191 | 1.04 | -4.2 (inactive)
15 | CCCCC(=C=CC[C@H](O)c1ccc(OCCO)cc1)C[C@H](O)COCc1ccccc1 | 0.522 | 0.0648 | 0.477 | -0.56 | 0.163 | 0.501 | 2.19 | 0.235 | -0.0019 | -1.22 (inactive)
16 | CC(C)OC(=O)CC(=O)CC(O)c1ccc([N+](=O)[O-])cc1 (stereo not given) | 0.42 | 0.304 | -0.0134 | -0.434 | -0.134 | -0.404 | 0.276 | -0.006 | 0.518 | 0.419 (inactive)
17 | O=C1C2C=CC(C(O)c3cccc(O)c3)N(Nc3ccccc3)C2C(=O)N1c1ccccc1 (stereo not given) | 0.811 | 0.452 | 0.0964 | 0.881 | 0.323 | -0.202 | -0.319 | -0.199 | 0.0207 | 0.509 (inactive)

Row | SMILES | composite z-score [1] | composite z-score [2] | composite z-score [3] | composite z-score [4] | composite z-score [5] | composite z-score [6] | z-score [7] | composite z-score [8] | composite z-score [9] | z-score [10]
18 | CCCCCN1CC=CC23O[C@@H]4C=CCOC(=O)[C@@H]4[C@H]2C(=O)N(CCO)[C@@H]3C1=O (stereo not given in full) | 1.58 | -0.22 | 0.0763 | -1.05 | -0.693 | -0.903 | -0.222 | -0.306 | -0.324 | 0.056 (inactive)
19 | O=C1OCCC=C[C@H]2OC34C=CCN(c5ccc(Cl)cc5)C(=O)[C@H]3N(CCCCCCO)C(=O)[C@@H]4C12 (stereo not given in full) | -0.6 | -0.611 | -0.469 | -1.17 | -0.841 | -1.12 | 2.21 | -0.831 | -0.533 | -1.65 (inactive)
20 | COC(=O)[C@@]1(Cc2ccccc2CN=[N+]=[N-])N=C(c2ccc(OCCCO)cc2)O[C@H]1c1ccccc1 | 2.5 | 0.942 | 0.32 | 0.191 | 1.21 | 0.255 | -0.734 | 0.143 | 0.255 | -2.03 (inactive)
21 | CCOC(=O)C[C@H]1[C@H](OC(=O)c2ccccc2-c2ccccc2)[C@@H](NC(=O)c2ccccc2)c2cc(OCCCO)ccc2N1C(=O)c1ccccc1 | -0.356 | 0.558 | 0.59 | 0.847 | 0.378 | 0.673 | 0.629 | 0.292 | 0.0533 | 0.354 (inactive)
22 | Cc1ccc([C@H]2C(C(=O)O)=C[C@@H](C(C)(C)C)N2S(=O)(=O)c2ccc(C)cc2)cc1 | 1.28 | 1.24 | 0.664 | 0.999 | 0.802 | 0.557 | -0.918 | 0.367 | 1.3 | 1.48 (inactive)
23 | CN1C(=O)C2C=CC(C(O)c3cc(C(F)(F)F)cc(C(F)(F)F)c3)N(Nc3ccccc3)C2C1=O (stereo not given) | 0.581 | 0.737 | 0.99 | -0.35 | -0.101 | -0.419 | 0.587 | 0.302 | 0.225 | 0.787 (inactive)
24 | [N-]=[N+]=NCc1ccccc1C[C@]1(C(=O)N2CCOCC2)COC(c2ccc(OCCCO)cc2)=N1 | 2.22 | 1.19 | 0.168 | 0.695 | 0.234 | -0.309 | 2.41 | -0.346 | 1.01 | -1.21 (inactive)
25 | CCCCC=C[C@@H](NC(=O)c1ccccc1)c1ccccc1 | 0.249 | 1.18 | 1.43 | 0.987 | 0.527 | -0.79 | -0.584 | 0.4 | 0.68 | 0.965 (inactive)
26 | COc1ccc([Si](C)(C)[C@@H]2[C@@H](CCn3cc([C@H](O)c4ccccc4)nn3)O[C@]3(C(=O)N(c4ccccc4)c4ccccc43)[C@H]2C)cc1 | -0.684 | 0.386 | 0.474 | -0.308 | 0.586 | 0.184 | 0.00801 | 0.424 | -0.348 | 0.389 (inactive)
27 | C=C(CCCC)C(=O)CC[C@@H](OC(=O)c1cccnc1)c1ccc(OCCO)cc1 | 0.0583 | 0.581 | -0.471 | -0.0496 | 1.47 | 1.56 | 0.335 | 1.57 | 0.363 | -3.15 (inactive)
28 | COC(=O)C(CC#Cc1ccc2c(c1)[C@]1(C(=O)N2)[C@H](c2ccc(OCCO)cc2)N2[C@H](c3ccccc3)[C@H](c3ccccc3)OC(=O)[C@H]2[C@@H]1C(=O)N1CCN(c2ncccn2)CC1)C(=O)OC | 1.92 | 1.21 | -0.528 | 0.993 | 1.37 | 1.35 | -1.56 | 0.857 | 1.04 | -0.195 (inactive)
29 | O=C1c2ccccc2[C@](Cc2ccccc2I)(C(=O)NC2CC2)[C@H](c2ccc(CO)cc2)N1Cc1ccccc1C(F)(F)F | 0.0698 | 0.749 | -0.226 | 0.938 | 1.15 | 0.0532 | -0.254 | 1.26 | 1.15 | 0.0135 (inactive)
30 | C=CCN1C(=O)[C@@]2(O[C@@H](CCO)[C@H]([Si](C)(C)c3ccc(OC)cc3)[C@H]2C)c2cc(N3CCOC3=O)ccc21 | 2.38 | 1.15 | 0.246 | 0.768 | -0.354 | -0.25 | -0.658 | 0.0949 | 0.486 | -1.03 (inactive)
31 | CN(C)CCCCNC(=O)[C@H]1C[C@H]2C(=O)N[C@@H](CCCC[N+](C)(C)C)C(=O)N2[C@H]1c1ccc(O)cc1 | 1.12 | -0.454 | -0.294 | -1.24 | 0.525 | 0.0954 | -0.247 | 0.306 | 0.0976 | 0.0252 (inactive)
32 | CN(C)CCCNC(=O)[C@@H]1c2ccccc2C(=O)N(C2CCCCC2)[C@H]1c1ccc(CO)cc1 | 2.58 | 1.24 | -0.0457 | 0.508 | 1.35 | 1.3 | 0.494 | 1.04 | 0.277 | 0.876 (inactive)
33 | CO[C@H]1O[C@H](CO)[C@@H](OC(=O)Nc2cccc(F)c2)[C@H](OC(=O)Nc2ccccc2-c2ccccc2)[C@H]1OC(=O)Nc1ccccc1-c1ccccc1 | 2.69 | 1.28 | 0.55 | 0.986 | 1.32 | 1.5 | -0.498 | 1.14 | 0.474 | 0.372 (inactive)
34 | CC(C)C(=C=CC[C@@H](O)c1cccc(OCCO)c1)C[C@@H](O)COCc1ccccc1 | 0.292 | 0.158 | -0.276 | 0.0013 | 0.844 | 0.34 | 1.6 | 0.318 | 0.866 | -2.11 (inactive)
